HCMV antiviral – qHTS Assay for inhibitors of the human cytomegalovirus (HCMV). activity change, negative = inhibition, % at 57.5 µM. HFF cells, HCMV-luciferase reporter, 72 h; active compounds read low. AID 1259415, 2018. 410,000 compounds, 4.5% hits; in the data active = activity change below about -60%; inconclusive = no clear call, values can overlap the other calls; inactive = above about -39%
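Inhibition of viral replication was scored as loss of reporter luminescence in HFFs infected with HCMV-luciferase (MOI 1 PFU/cell) for 72 h; compounds tested at 2 doses, normalized to buffer and Salinomycin controls.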
FMDV inh – High Throughput Screening for Foot and Mouth Disease Virus Antivirals; FMDV antiviral cell-based qHTS; Potency, µM (doses to about 57.9 µM), usual class: inhibitors; 410,000 compounds, 1.2% hits; calls by dose curve; tested in HEK293T cells; note: read-out not given here; nearly all actives have a fitted effect of over 45% in size
Vaccinia Venus – qHTS for Stage-Specific Inhibitors of Vaccinia Orthopoxvirus: Venus Reporter Primary qHTS. Potency, µM (top dose mostly 36.5 µM), actives largely listed as inhibitors. 330,000 compounds, 0.46% hits. Vaccinia virus Venus reporter expression, fluorescence. AID 720580, 2013; calls by dose curve; tested in A549 cells; note: nearly all actives have a fitted effect of over 30% in size
HCV inhibitor – qHTS Assay for Inhibitors of Hepatitis C Virus (HCV) | Huh7.5.1 HCVcc-Cre infection, luciferase reporter, 44 h | Potency, µM (titrated, usually from 41.8 µM), actives largely listed as inhibitors | 340,000 compounds, 3.4% hits | AID 651820, 2012; active = well fitted inhibition curve with a large enough effect; inconclusive = small, poorly fitted or top-dose-only effect, or another doubt; inactive = no such curve, though single readings can be large or run the other way
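Infectious HCV cell culture screen: compound-treated cells (1,000/well, pre-plated 4 h) are infected with HCVcc-Cre at roughly 0.5 moi and grown 44 h. Infection is quantified by luciferase signal after 15 min substrate incubation at room temperature.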
Vaccinia mCherry – qHTS for Stage-Specific Inhibitors of Vaccinia Orthopoxvirus: mCherry Reporter Primary qHTS; Potency, µM (titrated, usually from 36.5 µM), actives largely listed as inhibitors; AID 720579, 2013; Vaccinia virus mCherry reporter infection, fluorescence; 310,000 compounds, 0.63% hits; calls by dose curve; tested in A549 cells; note: nearly all actives have a fitted effect of over 35% in size
Numbers stand for hits; – = inactive; ? = inconclusive; · = not tested or not shown; + = active, no number; ! = a repeat was not active. Rows were chosen to be rich in hits. Some 7.3% of all compounds tested hit in one or more screens of this group.

SMILES | HCMV antiviral | FMDV inh | Vaccinia Venus | HCV inhibitor | Vaccinia mCherry
CN(Cc1ccccc1)C(=O)c1ccc(NC(=O)Cc2cccc(NC(=O)C3CCCN(C(=O)C4CCC4)C3)c2)cc1 (configuration not stated) | – | – | – | – | –
O=C1CCc2cc(S(=O)(=O)NCCC(=O)N3CCN(c4cccc(Cl)c4)CC3)ccc2N1 | ? | 16µM | · | ? | ·
CCOC(=O)c1c(NC(=O)c2cc(OCC)c(OCC)c(OCC)c2)sc2c1CCCCC2 | – | – | – | · | –
CCc1ccc(NC(=O)c2ccc3c(O)c(S(=O)(=O)c4ccccc4)c(=O)[nH]c3c2)cc1 | – | – | – | · | –
N=c1ccn(Cc2ccc(Cl)cc2Cl)cc1 | -97 | ? | ? | 2.8µM | ·
Cc1nc(Cl)sc1C(=O)Nc1ccccc1Cl | – | – | · | – | ·
COC(=O)c1ccc2nc(Nc3nc4ccc(F)cc4s3)sc2c1 | -85 | ? | – | – | –
CCC(C(=O)Nc1ccsc1C(=O)OC)c1ccccc1 (configuration not stated) | -67.3 | ? | – | – | –
O=C(NCc1ccccc1)C1C(c2ccc3c(c2)OCO3)=Nc2ccccc2N1C(=O)c1ccco1 (configuration not stated) | -62 | – | – | · | ?
COC(=O)c1ccccc1NC(=O)c1ccc(NC(=O)C2CCCO2)cc1 (configuration not stated) | – | – | – | ? | –
NS(=O)(=O)c1ccc(CCNc2ncnc3sccc23)cc1 | ? | ? | · | 5.6µM | ·
Cc1ccc(NC(=O)C2CCCN(C(=O)NCc3ccccc3)C2)c(C)c1 (configuration not stated) | – | – | – | – | –
CCOC(=O)c1c(-c2ccccc2)n(C)c2ccc(O)cc12 | – | ? | · | ? | ·
C=C1Nc2ccccc2C(=O)N1c1ccc(C(=O)N2CCN(C(=O)c3ccco3)CC2)cc1 | · | · | – | · | –
CC1CC(C)CN(C(=O)CCNS(=O)(=O)c2ccc3c(c2)CCC(=O)N3)C1 (configuration not stated) | – | – | – | – | –
Cc1cc(C)cc(NS(=O)(=O)c2ccc3c(c2)c(=O)n(C)c(=O)n3C)c1 | ? | · | 5µM | 6.3µM | 5.6µM
COc1ccc(NS(=O)(=O)c2cccc(NC(=O)CCC(=O)c3ccc(Cl)cc3)c2)cc1 | -83 | ? | – | 8.9µM | –
CCO[C@H]1OC(C(=O)N2CCN(Cc3ccccc3)CC2)=C[C@@H](c2ccc(C(F)(F)F)cc2)[C@@H]1CCCO | -86.4 | – | ? | ? | –
Cc1nn(Cc2ccc(C(=O)NC(C)(C)C)o2)c(C)c1Br | -80 | ? | ? | ? | ·
O=C(NC1CC(=O)N(c2ccc(Cl)cc2)C1)c1cc2ccccc2o1 (configuration not stated) | – | – | – | · | –
CCOC(=O)/C(=C\c1ccc(Cl)cc1)c1nc2sc(C)c(C)c2c(=O)[nH]1 | -75 | 10µM | ? | ? | ?
O=C(CC1(c2cccc(F)c2)CC(=O)N(Cc2cccnc2)C1=O)N1CCCCCCC1 (configuration not stated) | · | – | – | · | –
O=C(Cc1cc(C(F)(F)F)cc(C(F)(F)F)c1)Nc1c(-c2ccccc2)[nH][nH]c1=O | – | – | – | · | ?
N#Cc1cccc(C(=O)C(=O)N2CCCN(Cc3ccc(F)cc3)CC2)c1 | ? | – | – | · | ?
C[n+]1c(-c2ccccc2)c2cc(N)ccc2c2ccc(N)cc21 | -99.7 | ? | – | 2.51µM | ?
SMILES | HCMV antiviral | FMDV inh | Vaccinia Venus | HCV inhibitor | Vaccinia mCherry
O=C(NC1CC(=O)N(c2ccc(F)cc2)C1)C1CCCC1 (configuration not stated) | – | – | – | · | –
CCOC(=O)C1C(c2cccc(Cl)c2Cl)NC(=O)NC1(O)C(F)(F)F (configuration not stated) | – | – | · | – | ·
CCc1ccc(/C=C2/SC(=S)N(CCCC(=O)Nc3ccccc3C(=O)O)C2=O)cc1 | – | ? | – | – | –
O=C(NC1CCCCC1)c1ccc(-c2cccc([N+](=O)[O-])c2)o1 | -69 | – | · | ? | ·
COc1cccc(CN2C(=O)NC(C)(C3CCN(Cc4ccc(C)o4)CC3)C2=O)c1OC (configuration not stated) | · | – | – | · | –
Cc1c(NC(=S)N/N=C/c2ccc(Br)cc2)c(=O)n(-c2ccccc2)n1C | – | – | – | – | –
Cc1ccc(/C=C/c2nc3ccccc3n2S(=O)(=O)c2ccc(Br)cc2)cc1 | -89 | – | – | · | –
CC(C)(CO)N=C1NS(=O)(=O)c2cc([N+](=O)[O-])ccc21 | – | – | – | ? | –
NCCCN(Cc1ccc(Cl)cc1)c1ccc(Br)cn1 | · | · | – | · | –
CCO[C@H]1OC(C(=O)NCc2nc3ccccc3[nH]2)=C[C@@H](C)[C@@H]1CCCO | -62.2 | – | – | ? | –
O=C(NC(=S)Nc1ccc(CN2CCOCC2)cc1)c1ccc2c(c1)OCCO2 | – | ? | ? | 35.5µM | ?
Cn1c(=O)oc2cc(S(=O)(=O)N3CCC(C(=O)N4CCN(c5cccc(Cl)c5)CC4)CC3)ccc21 | – | ? | – | · | –
Cc1ccc2oc(-c3cccc(NC(=O)COc4ccc(Cl)cc4)c3C)nc2c1 | · | · | – | · | –
O=S(=O)(c1ccccc1)N1CCN=C1SCc1ccccc1 | – | – | – | – | –
O=C(Nc1nc(COc2ccccc2)cs1)C12CC3CC(CC(C3)C1)C2 | -84 | – | · | ? | ·
CCc1ccccc1NC(=O)Nc1ccc2snnc2c1 | -70 | – | – | · | –
CN(Cc1ccccc1)C(=O)c1ccc(Nc2nc(C(N)Cc3ccccc3)cs2)nc1 (configuration not stated) | – | – | – | · | –
Cn1c(-c2cccc(C(F)(F)F)c2)cc2cnc(Nc3cccc(Oc4ccccc4)c3)cc21 | – | · | · | · | ·
CCOc1ccc2nc(N(CCN(CC)CC)C(=O)/C=C/c3cccs3)sc2c1 | ? | – | – | ? | ?
Cc1noc(C)c1COc1ccc(C(=O)NNC(=O)c2ccccc2O)cc1 | – | – | ? | – | 3.55µM
CC1Sc2ccc(S(=O)(=O)NCCc3ccccc3)cc2NC1=O (configuration not stated) | + | – | · | – | ·
CCc1ccc(N2CC(C)Cn3c2nc2c3c(=O)[nH]c(=O)n2C)cc1 (configuration not stated) | – | – | ? | 25µM | ?
Cc1c(C)n(C)c2ccc(C(=O)NCCCN3CCCCC3C)cc12 (configuration not stated) | +! | – | – | – | –
Cc1ccc(C)c(CNC(=O)c2ccc3c(c2)nc2n3CCCCC2)c1 | – | – | – | · | –
CC(=O)Nc1ccc(S(=O)(=O)N2CCCCC2c2cccnc2)cc1 (configuration not stated) | – | – | · | – | ·
COC(=O)C1=C(c2ccc(OC(F)(F)F)cc2)C[C@@H]2CC[C@H]1N2C(=O)N1CCC(C)CC1 | -64 | ? | ? | ? | –
CCOCCn1c(=NC(=O)c2ccc(S(=O)(=O)N3CCOCC3)cc2)sc2cc(S(N)(=O)=O)ccc21 | -63 | – | – | 22µM | –

High-throughput results deposited in PubChem BioAssay by National Center for Advancing Translational Sciences (NCATS).
